# GDH-TPI counter – inhibits GDH-TPI coupling enzymes, artifact for Mtb FBA screen | GDH-TPI coupled enzyme counterscreen, NADH absorbance | inhibition, % at 4.8 µM | 360,000 compounds, 1.2% hits;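 further: 0% = DMSO wells and 100% = wells lacking the enzyme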
# Mtb betalactam – beta-lactam sensitization of Mtb H37Rv; inhibition, % at 25 µM; AID 434955; 330,000 compounds, 0.27% hits; M. tuberculosis H37Rv growth with meropenem, percent inhibition; call rule not given here;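 further: growth measured after seven days incubation then overnight dye step; 0% = bacteria only wells and 100% = bacteria with antibiotic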
# Mtb FBA inh – Mtb fructose-bisphosphate aldolase inhibition; P9WQA3; purified M. tuberculosis FBA, fluorescence read-out; inhibition, % at 1 µM; 360,000 compounds, 2.3% hits; in the data active means inhibition above about 27%;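 further: 0% = vehicle and 100% = reference inhibitor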
# Target sequence (P9WQA3 whole entry, looked up): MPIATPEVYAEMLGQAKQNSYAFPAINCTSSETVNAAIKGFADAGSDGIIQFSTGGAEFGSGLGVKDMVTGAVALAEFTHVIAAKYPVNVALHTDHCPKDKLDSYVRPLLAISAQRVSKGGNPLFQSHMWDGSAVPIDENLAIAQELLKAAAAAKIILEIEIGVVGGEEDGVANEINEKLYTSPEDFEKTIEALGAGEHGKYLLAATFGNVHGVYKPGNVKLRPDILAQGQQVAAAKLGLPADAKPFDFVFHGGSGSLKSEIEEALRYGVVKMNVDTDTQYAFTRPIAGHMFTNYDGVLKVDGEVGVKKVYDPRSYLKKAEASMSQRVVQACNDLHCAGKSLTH
# RecA intein inh – blocks M. tuberculosis RecA intein splicing | cell-free RecA intein splicing, fluorescence | 290,000 compounds, 0.75% hits | P9WHJ3 | inhibition, % (no concentration beside the values); in the data active means inhibition above about 30%;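 further: 0% = vehicle wells and 100% = reference inhibitor control wells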
# CCHF vOTU inh – CCHFV vOTU protease inhibition; Pep-AMC fluorescence; inhibition, % at 11.5 µM; 370,000 compounds, 0.55% hits; AID 651958; further: 0% = vehicle wells with enzyme and 100% = no enzyme wells
# Starred values were filed as active, the others as inactive; i = inactive; / = no result given; + = active, no number. Rows were chosen to be rich in hits. Some 4.2% of all compounds tested hit in one or more screens of this group. Unless noted, no stated cut-off is given here; in the data, active means inhibition above about 30%; inactive means the rest.
SMILES,GDH-TPI counter,Mtb betalactam,Mtb FBA inh,RecA intein inh,CCHF vOTU inh
N#Cc1cccn1-c1nccc(-c2cccs2)n1,4.2,13.2,-5.4,-0.8,3.5
O=C(N/N=C/c1ccc(-c2ccc(Br)cc2)o1)c1ccc2c(c1)OCO2,18.3,97.9,5.9,-2.4,12.3
O=C1c2ccccc2C(=O)c2c1ccc(O)c2O,20.2,/,-3.8,/,8.6
COC(=O)c1sc(NC(=O)c2ccc(C)o2)nc1C,34.7*,-1.0,0.5,-0.2,5.0
CCOC(=O)C(=CNc1ccc2c(c1)CCN2C(C)=O)C(=O)OCC,34.6*,78.9,-3.0,/,4.1
COc1ccc2c3c([nH]c2c1)C(C)=NCC3,22.3,1.2,18.8,i,-157.8
Cc1cc(C)cc(NC(=O)C2(C(=O)C3CC3)CC(c3ccccc3C(F)(F)F)=NO2)c1 (configuration not stated),/,/,/,/,5.6
COc1ccc(-c2cc(=O)c3ccccc3o2)cc1,32.4*,-5.2,+,2.7,-287.8
CCn1c(SCC(=O)O)nnc1-c1cc2c(C)nn(-c3ccccc3)c2s1,14.0,-9.2,3.5,1.0,-6.3
O=C(NN=Cc1ccc2c(c1)OCO2)c1ccccc1,37.7*,/,-1.0,/,3.2
NS(=O)(=O)c1ccc(CCNC(=O)c2ccc(NS(=O)(=O)c3ccc4[nH]c(=O)[nH]c4c3)cc2)cc1,-5.8,-5.7,-0.5,3.3,4.7
Cc1ccsc1/C=N/NC(=O)c1ccc2c(c1)OCCO2,33.7*,-9.6,-1.9,0.2,2.3
O=C(N/N=C/C=C/c1ccccc1)c1cccc(Br)c1,65.0*,98.9,-5.5,1.7,10.8
O=C(Cc1cc(=O)oc2cc(O)ccc12)NC(Cc1ccc(Cl)cc1)C(=O)O (configuration not stated),7.1,39.2,+,-241.6,-368.8
CCOC(=O)COc1ccccc1/C=N\NC(=O)c1cc2c(ccc3ccccc32)o1,31.5*,15.7,8.0,-20.6,2.2
COC(=O)C[C@@H]1CC[C@H]2[C@H](COc3ccc(NC(=O)Nc4ccc(C#N)cc4)cc3C(=O)N2C)O1,/,/,/,/,-6.7
CCCCNC(=S)N/N=C/c1ccc(C)s1,63.3*,97.7,5.6,0.5,11.3
O=C(N[C@H](Cc1ccccc1)C(=O)NCCCN1CCCC1=O)[C@H]1O[C@@H](n2ccc(=O)[nH]c2=O)[C@H](O)[C@@H]1O,/,/,/,/,-1.3
O=C(Nc1cccc2ccccc12)N1CCCN(c2c(Cl)cncc2Cl)CC1,-1.5,/,-17.8,2.3,-0.6
Cc1ccc(S(=O)(=O)N/N=C/c2ccc(O)c(O)c2)cc1[N+](=O)[O-],32.9*,-10.1,-2.6,-4.0,-9.8
CCC(CO)Nc1cccc2c1S(=O)(=O)N(Cc1cn(Cc3ccc(C(F)(F)F)cc3)nn1)Cc1ccccc1O2 (configuration not stated),/,/,/,/,9.0
CCCCNC(=O)C[C@H]1C[C@@]2(C(=O)OC)C(=C[C@H](C3CCCC3)O[C@@H]2C)N(CCC2=CCCCC2)C1=O,/,/,/,/,11.4
COc1cc(/C=N/N=C2/C(=O)Nc3ccccc32)ccc1O,15.5,3.1,-6.9,0.4,18.2
COc1cccc(/C=C2\SC(=O)N(CCC(=O)N3CCCCC3CCO)C2=O)c1 (configuration not stated),30.8*,1.0,-0.6,1.0,14.8
O=C1C=CN(Cc2ccccc2)C(c2ccccc2)C1 (configuration not stated),35.4*,-9.6,-3.4,/,17.7
SMILES,GDH-TPI counter,Mtb betalactam,Mtb FBA inh,RecA intein inh,CCHF vOTU inh
CC(=O)Oc1ccc2cc(-c3nc4ccccc4n3C)c(=O)oc2c1,29.8,5.2,+,/,-323.9
Cc1cc(N2CCN(C(=O)c3cccs3)CC2)c(F)cc1[N+](=O)[O-],37.8*,1.9,-3.5,4.7,-6.2
CC(=O)OC12CCCN(C1)/C(=C/c1ccccc1)C2 (configuration not stated),/,/,/,/,0.0
COC(=O)[C@]12C[C@H](CC(=O)N3CCN(C(=O)c4ccco4)CC3)C(=O)N(Cc3ccco3)C1=C[C@H](COCc1ccccc1)O[C@@H]2C,/,/,/,/,0.1
CC(/C=C1\SC(=O)N(CC(=O)Nc2cccc(O)c2)C1=O)=C\c1ccccc1,32.9*,-11.3,1.9,10.6,17.2
O=C1CCC(=O)c2oc3ccccc3c2N1,30.9*,-4.5,-0.4,-1.9,4.3
O=C(CSc1nc2nc(-c3cccs3)cc(C(F)(F)F)c2c(=O)[nH]1)Nc1ccc(F)c(F)c1,10.9,19.4,20.5,-7.6,-16.9
COc1ccc(OC)c(CN2C(=O)c3ccnn3CC2(C)c2nnnn2C2CCCC2)c1 (configuration not stated),/,/,/,/,1.8
CC(=O)N1CCCN(S(=O)(=O)c2ccc3c(c2)n(C)c(=O)c(=O)n3C)CC1,/,/,/,/,-4.8
Cc1[nH]n(C(N)=S)c(=O)c1C(c1ccccc1)C(C#N)C#N (configuration not stated),2.2,-7.4,-1.9,43.2*,5.3

# From PubChem BioAssay
